# Data published in PubChem BioAssay (NCI).
# This is part of a sample that, as a whole, favours compounds with a hit. Of some 83,000 tested, about 20% had one in any assay.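 In brief: 96-well plates, 48 h treatment, single concentration, percent growth endpoint.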 The source made the active and inactive calls. Rule for the calls: active = growth percent below 10; inactive = the rest.
# Assays:
# Experiment in all cases: NCI-60 one-dose screen, 48 h (100 = growth as untreated, 0 = no growth, -100 = all killed)
# Details in all cases: 10 µM unless noted
# SK-MEL-2 melanoma = test system: SK-MEL-2 melanoma
# EKVX NSCLC = test system: EKVX NSCLC
# SN12C renal = test system: SN12C renal
# UO-31 renal = test system: UO-31 renal
# TK-10 renal = test system: TK-10 renal
# ACHN renal = test system: ACHN renal
# A498 renal = test system: A498 renal
# CCRF-CEM leukemia = test system: CCRF-CEM leukemia
# SR leukemia = test system: SR leukemia
# MOLT-4 leukemia = test system: MOLT-4 leukemia
Compound,growth (SK-MEL-2 melanoma),growth (EKVX NSCLC),growth (SN12C renal),growth (UO-31 renal),growth (TK-10 renal),growth (ACHN renal),growth (A498 renal),growth (CCRF-CEM leukemia),growth (SR leukemia),growth (MOLT-4 leukemia)
COc1ccc(Cl)c([N+](=O)[O-])c1,104% (inactive),103% (inactive),99% (inactive),90.6% (inactive),95.8% (inactive),107% (inactive),113% (inactive),109% (inactive),93.1% (inactive),
CCc1n(Cc2ccc3ccccc3c2)c2ccccc2[n+]1Cc1ccc2ccccc2c1,71.6% (inactive),76.7% (inactive),65.2% (inactive),87.2% (inactive),75.5% (inactive),96.5% (inactive),87.6% (inactive),63.5% (inactive),28.4% (inactive),
C=C(C)[C@@H]1CC[C@]2(C(=O)OCCOCCOCC[P+](c3ccccc3)(c3ccccc3)c3ccccc3)CC[C@]3(C)[C@H](CC[C@@H]4[C@@]5(C)CC[C@H](OC(C)=O)C(C)(C)[C@@H]5CC[C@]43C)[C@@H]12,,-74.8% (active),-89.9% (active),-95.1% (active),-87.1% (active),-96.7% (active),-94% (active),-41% (active),-49.2% (active),-77.9% (active)
C=C(C)[C@@H]1CC[C@]2(C(=O)NCCCO)CC[C@]3(C)[C@H](CC[C@@H]4[C@@]5(C)CCCNC(C)(C)[C@@H]5CC[C@]43C)[C@@H]12,94.1% (inactive),77.5% (inactive),70.9% (inactive),56.1% (inactive),91.2% (inactive),89.5% (inactive),95.8% (inactive),60.4% (inactive),-19.5% (active),
NC[C@@H]1CCN(c2cc3c(cc2F)c(=O)n(N)c(=O)n3Cc2ccc(-c3ccccc3)cc2)C1,94.4% (inactive),85.3% (inactive),87.3% (inactive),69.7% (inactive),94.7% (inactive),95.3% (inactive),90.3% (inactive),55.4% (inactive),-26.7% (active),
O=C(O)c1ccc(-n2cc(/C=N/Nc3ccc(Cl)cc3Cl)c(-c3ccccc3)n2)cc1,91.6% (inactive),77% (inactive),102% (inactive),67.5% (inactive),109% (inactive),83% (inactive),108% (inactive),93.8% (inactive),86.2% (inactive),
COc1cc(/C=C/C(=O)c2cccs2)ccc1OCc1ccc(Cl)nc1,96.7% (inactive),94.8% (inactive),81.1% (inactive),57.2% (inactive),111% (inactive),102% (inactive),100% (inactive),61.9% (inactive),20.5% (inactive),
COc1ccc(-c2nc(C#N)c(NCC(c3ccco3)N3CCCC3)o2)cc1 (stereo not drawn),53.3% (inactive),54.2% (inactive),49.5% (inactive),51.5% (inactive),82.1% (inactive),43.9% (inactive),42.6% (inactive),18.4% (inactive),21.1% (inactive),
COc1ccc(OCC(=O)OC(C)C)cc1,109% (inactive),99% (inactive),96.8% (inactive),89.6% (inactive),92.9% (inactive),108% (inactive),92% (inactive),112% (inactive),91.9% (inactive),
O=C(Nc1cc(=O)[nH]c(=O)[nH]1)C(Cl)Cl,105% (inactive),114% (inactive),98% (inactive),88.8% (inactive),101% (inactive),111% (inactive),100% (inactive),96% (inactive),98.6% (inactive),
C=C1C(=O)O[C@H]2[C@H]1CC/C(C=Nc1c(N)cc(C(F)(F)F)cc1Br)=C\CC[C@@]1(C)O[C@@H]21,-31.6% (active),18.1% (inactive),-21.8% (active),-71.5% (active),-27.3% (active),-44.6% (active),55.2% (inactive),2.83% (active),-4.04% (active),
CCOC(=O)c1c(-c2ccc(O)cc2)c(C#N)c2c(C#N)c(N)nn2c1N,,71.6% (inactive),81.7% (inactive),69.9% (inactive),82.8% (inactive),88% (inactive),34.9% (inactive),35.7% (inactive),22.3% (inactive),23.7% (inactive)
Cc1ccc(CS/C(=C\c2ccc([N+](=O)[O-])cc2)C(=O)c2ccc(F)cc2)cc1,74.5% (inactive),64% (inactive),45.9% (inactive),46.7% (inactive),91.7% (inactive),60.1% (inactive),89.4% (inactive),5.04% (active),0.11% (active),
CCCCc1n(Cc2ccc3ccccc3c2)c2ccccc2[n+]1Cc1ccc2ccccc2c1,-73.5% (active),-84.6% (active),-92.3% (active),-90.3% (active),-87.1% (active),-91.4% (active),-92.7% (active),-48.2% (active),-54.1% (active),
c1ccc2c3c([nH]c2c1)C(c1ccc(C2NCCc4c2[nH]c2ccccc42)cc1)NCC3 (stereo not drawn),,20.6% (inactive),41.6% (inactive),-0.102% (active),63.4% (inactive),-73.1% (active),116% (inactive),-16.7% (active),-51.5% (active),-62% (active)
COc1ccc(-c2cc(-c3nnc(SCC(=O)Nc4ccc(C(C)=O)cc4)o3)c3ccccc3n2)cc1,,23.2% (inactive),-40.5% (active),-70.7% (active),-28.8% (active),-11.6% (active),18.3% (inactive),32.7% (inactive),-19.5% (active),
CC(=O)[C@@H]1CC[C@]2(C(=O)O)CC[C@]3(C)[C@H](CC[C@@H]4[C@@]5(C)Cc6c([nH]c7ccccc67)C(C)(C)[C@@H]5CC[C@]43C)[C@@H]12,,42.3% (inactive),69.3% (inactive),48.6% (inactive),63.6% (inactive),46.5% (inactive),61.7% (inactive),62.9% (inactive),73.5% (inactive),
O=C(NCc1ccccc1)c1ccc2c(c1)NC(=O)[C@@H]1CCCN21,,101% (inactive),105% (inactive),90.9% (inactive),93.8% (inactive),98.7% (inactive),70.3% (inactive),116% (inactive),106% (inactive),113% (inactive)
OCCNc1nc(NCCO)nc(Nc2ccc(C3=NN(c4cc(Cl)cc(Cl)c4)C(c4ccc(Cl)cc4)C3)cc2)n1 (stereo not drawn),,20.6% (inactive),25.1% (inactive),18.1% (inactive),-2.42% (active),50.8% (inactive),71.2% (inactive),13.3% (inactive),-29.5% (active),2.38% (active)
COc1cc([C@H](C)c2ccc3ccccc3c2)cc(OC)c1OC,,30.9% (inactive),48.3% (inactive),42.1% (inactive),61.4% (inactive),35.1% (inactive),12.7% (inactive),16% (inactive),23.5% (inactive),13.5% (inactive)
O=C1CC(c2ccc(O)c(O)c2)Oc2cc(O)c([C@@H]3O[C@H](CO)[C@@H](O)[C@H](O)[C@H]3O)c(O)c21 (stereo partly drawn),,99.5% (inactive),98.7% (inactive),103% (inactive),106% (inactive),102% (inactive),108% (inactive),97.3% (inactive),98.6% (inactive),100% (inactive)
CCN1CCN(Cc2ccc(NC(=O)c3cccc(C#Cc4cccc5[nH]nc(N)c45)c3)cc2C(F)(F)F)CC1,,-46.4% (active),-35.4% (active),-92.3% (active),-94.4% (active),-81.1% (active),-63.5% (active),-16.2% (active),-49.2% (active),-31.2% (active)
CC[C@H](Nc1ncnc2nc[nH]c12)c1nc2cccc(CC(=O)c3ccc(C(=O)NO)cc3)c2c(=O)n1-c1ccccc1,,90.6% (inactive),84% (inactive),87.4% (inactive),88.1% (inactive),102% (inactive),74% (inactive),90.1% (inactive),67.6% (inactive),66.8% (inactive)
CN1CCN(CC#CCOC(=O)CNC(=O)[C@]23CCC(C)(C)C[C@H]2C2=CC[C@@H]4[C@@]5(C)CC[C@H](O)C(C)(C)[C@@H]5CC[C@@]4(C)[C@]2(C)CC3)CC1,,89.1% (inactive),82.2% (inactive),63% (inactive),109% (inactive),92.5% (inactive),69.4% (inactive),85.6% (inactive),7.96% (active),70.7% (inactive)
Cc1cnc(-c2ccc(-c3ccc(NC(=O)Nc4c(F)cc(F)cc4F)cc3F)c3c2C(=O)NC3)[nH]1,,52% (inactive),3.34% (active),50.3% (inactive),83.6% (inactive),50.4% (inactive),22.4% (inactive),23.9% (inactive),-3.54% (active),18.3% (inactive)
